According to PubChem BioAssay AID2391 (Southern Research Specialized Biocontainment Screening …, 2010):
Hit rate of the full screen: of about 310,000 compounds, about 410 (0.13%) were called active. Inconclusive results (about 2%) are left out. No rule for the calls is given here. Not all results are given here. Entries with a potency or affinity are not part of this list.

Experiment: inhibition of RSV-induced cytopathic effect – HEp-2 cells, primary 10 µM value included (AID 2391)
Settings: at 10 µM, stronger effect = higher value

CPE inhibition, inactive:
Cc1nnc(OCc2nc3ccccc3n2C)c2ccccc12 6.77%, Cn1c(COc2nnc(-c3ccc(Cl)cc3)c3ccccc23)nc2ccccc21 5.55%, CC(=O)Nc1ccc(NC(=O)c2c(C)nn(Cc3ccccc3Cl)c2C)cc1 1.12%, CCC(CC)c1nnc(NC(=O)c2c(C)nn(Cc3ccccc3Cl)c2C)s1 10.8%, COc1ccc(-c2nc(N=Nc3ccc(O)cc3)n[nH]2)cc1 9.37%, CN(C)S(=O)(=O)c1cc(NC(=O)CN2CCN(c3ccc(O)cc3)CC2)ccc1Cl 0.75%, OC1CCN(c2cc(-c3ccccc3)nc3cc(-c4ccc(F)cc4)nn23)CC1 5.15%, COc1cccc(-c2cc3nc(-c4ccccc4)cc(N4CCCC(O)C4)n3n2)c1 (configuration not stated) 14.1%, C=CCOC(=O)C(C#N)c1nc2ccccc2nc1N1CCN(c2ccccc2OC)CC1 (configuration not stated) 0.49%, CC(=O)Nc1ccc2[nH]ccc2c1 -0.73%, C/C(=N\O)c1ccc2[nH]ccc2c1 5.17%, COc1ccc(OC)c(NC(=O)c2cccc(S(=O)(=O)N(Cc3ccccc3)c3ccccc3OC)c2)c1 2.42%, Cc1nc2ccc(N=NC3=C(O)CC(C)(C)CC3=O)cc2s1 2.75%, COc1ccccc1OCCn1cc(C=O)c2ccccc21 -0.05%, O=C(NC(Cc1c[nH]c2ccccc12)C(=O)N/N=C/c1ccc(Br)cc1)c1cccs1 (configuration not stated) -2.58%, O=C(NC(Cc1c[nH]c2ccccc12)C(=O)N/N=C/c1cccc2ccccc12)c1cccs1 (configuration not stated) 18.5%, COC(=O)C(Cc1c[nH]c2ccccc12)NC(=O)c1cccs1 (configuration not stated) 1.21%, O=C(NC(Cc1c[nH]c2ccccc12)C(=O)N1CCOCC1)c1cccs1 (configuration not stated) -0.02%, O=C(Nc1ccc(F)c([N+](=O)[O-])c1)c1cccs1 4.17%, O=C(NC(Cc1c[nH]c2ccccc12)C(=O)O)c1cccs1 (configuration not stated) -1.85%, CC1(C)CC(=O)c2cc(C(=O)NC3CCSC3=O)c(=O)n(-c3ccc(Cl)cc3)c2C1 (configuration not stated) 0.72%, O=S(=O)(Nc1ccccc1)c1cccc2nsnc12 1.2%, CCc1ccc(N2CC(C(=O)OCC(=O)NNC(=O)c3ccccc3)CC2=O)cc1 (configuration not stated) 1.46%, COc1cccc(NC(=O)C(NCC(C)(C)CN(C)C)c2ccccc2)c1 (configuration not stated) 1.08%, CC1(C)Cc2cccc(C(=O)Nc3ccc(Cl)cc3)c2O1 13.1%, CC1CCN(C(=O)COC(=O)Cc2c[nH]c3ccccc23)CC1 -0.07%, CCOC(=O)N1CCc2c(sc3c2c(=O)n(-c2ccc(CC)cc2)c(=O)n3CC(=O)NCC2CCCO2)C1 (configuration not stated) -1.83%, COc1cc([N+](=O)[O-])cc(/C=N/NC(=O)C(C)Nc2cccc3ccccc23)c1O (configuration not stated) 7.79%, O=C(CNc1cccc2ccccc12)N/N=C/c1ccc([N+](=O)[O-])cc1 0.72%, Cc1cccnc1NC(=S)Nc1ccc(F)cc1F 1.49%, COC(=O)[C@@H]1[C@@H](C)N(Cc2ccccc2)C(=O)N[C@H]1c1cccc(C(F)(F)F)c1 3.75%, Cc1cc2nc3n(c2cc1C)CCCN3 5.29%, O=C(Nc1sc(-c2ccccc2)cc1C(=O)O)c1ccccc1 7.6%, CCOC(=O)c1cc(-c2ccccc2)sc1NC(=O)C(C)(C)C 0.09%, COc1ccc(-c2cc(-c3ccc(C)cc3)nc(SCc3nnc(-c4ccccc4)o3)c2C#N)cc1OC 2.51%, Cc1ccc(OCCOC(=O)c2cccc(S(=O)(=O)N3CC(C)OC(C)C3)c2)cc1 (configuration not stated) 3.28%, Cc1cc(/C=C2/C(=N)N3C(=NC2=O)SN=C3S(C)(=O)=O)c(C)n1-c1ccc(F)cc1 7.04%, COc1ccc(/C=C2\C(=N)N3N=C(CC(=O)N4CCOCC4)SC3=NC2=O)cc1 -0.02%, COc1ccc(-n2c(C)cc(/C=C3\C(=N)N4N=C(CC(=O)N5CCOCC5)SC4=NC3=O)c2C)cc1 3.44%, COc1cccc(-n2c(C)cc(/C=C3/C(=N)N4C(=NC3=O)SN=C4S(C)(=O)=O)c2C)c1 16.5%, Cc1cc(/C=C2\C(=N)N3N=C(CC(=O)N4CCOCC4)SC3=NC2=O)c(C)n1-c1ccccc1 7.24%, COc1ccc(OC)c(-n2c(C)cc(/C=C3\C(=N)N4N=C(CC(=O)N5CCOCC5)SC4=NC3=O)c2C)c1 17%, CCC1=NN2C(=N)/C(=C\c3cccn3-c3ccc(OC)cc3)C(=O)N=C2S1 5.71%, O=C(N/N=C/c1ccc(Cl)cc1)C(=O)N1CCCCCC1 -0.12%, O=C(NCc1ccco1)/C(=C\c1cccs1)NC(=O)c1ccco1 -0.55%, Nc1nc(N2CCCCC2)nc(N2CCCCC2)n1 0.85%, NS(=O)(=O)c1ccc(CNS(=O)(=O)c2ccc3c(c2)OCCO3)cc1 2.01%, Cc1cc(=O)oc2cc(NC(=O)c3cccc(F)c3)ccc12 4.53%, Clc1ccc(-n2c(SCc3nc4ccccc4[nH]3)nnc2-c2ccncc2)cc1 0.34%, CC(=O)NC(c1ccc(F)cc1)c1cccnc1 (configuration not stated) 1.45%, CCc1nc(SCC(=O)c2cccc([N+](=O)[O-])c2)n[nH]1 1.44%, CCN1C(=O)N[C@@H](c2ccc(Br)cc2)C(C(=O)OC)=C1C 5.67%, CC(=O)C1=C(C)N(Cc2ccccc2)C(=O)N[C@H]1c1cccc(C(F)(F)F)c1 4.45%, COC(=O)C1=C(C)N(Cc2ccccc2)C(=S)N[C@H]1c1ccccc1 14.1%, COC(=O)C1=C(C)N(Cc2ccccc2)C(=O)N[C@H]1c1cccc(F)c1 3.4%, CCN1C(=O)N[C@H](c2ccc(Br)cc2)C(C(=O)OC)=C1C 0.05%, CC(=O)C1=C(C)N(Cc2ccccc2)C(=O)N[C@@H]1c1cccc(C(F)(F)F)c1 0.41%, O=C(CSc1nccc(=O)[nH]1)c1ccccc1Br 2.89%, COc1ccc(C)cc1NC(=O)CSc1nnnn1C1CCCC1 2.31%, Cc1cc(=O)[nH]c(NCc2ccc(Cl)cc2)n1 0.3%, Cc1ccsc1C(=O)NNC(=O)C1C2C=CC(C2)C1C(=O)O (configuration not stated) 0.87%, COc1ccc(OCc2nnc(SCC(=O)Nc3cccc(Cl)c3)o2)cc1 2.31%, CSc1nnc(-c2sc3cc(Cl)ccc3c2Cl)n1C 14%, CCn1c(SC)nnc1-c1nnc(SC)n1CC 3.28%, O=C(Cn1nc(-c2ccccc2)c2ccccc2c1=O)Nc1ccc(F)cc1 2.89%, COc1ccc(CNC(=O)c2coc(=O)c3ccccc23)c(OC)c1 -0.36%, COc1ccc(CNC(=O)c2coc(=O)c3ccccc23)cc1 5.17%, C#CCn1c(S(=O)(=O)Cc2ccccc2Cl)nc(-c2ccccc2)c1-c1ccccc1 -0.31%, C#CCn1c(S(=O)(=O)Cc2ccc(OC)cc2)nc(-c2ccccc2)c1-c1ccccc1 3.68%, Cc1cc([N+](=O)[O-])nn1CCCC(=O)O 5.17%, CN(NC(=O)c1cccc(Cl)c1)c1nc(-c2ccccc2)nnc1C(F)(F)F 3.22%, CCN(CC(=O)Nc1cc(Cl)ccc1C)C(=O)CCOc1ccc(C)cc1 0.1%, CCN(CC(=O)Nc1cc(Cl)ccc1C)C(=O)CSCc1c(C)noc1C 16.3%, COc1cc(C(=O)NCC(=O)N/N=C/c2c(C)[nH]c3ccccc23)cc(OC)c1OC 3.1%, COc1ccc(C(=O)NCC(=O)N/N=C/c2c(C)[nH]c3ccccc23)cc1 6.54%, CC(=O)c1ccc(N2CCN(C(=O)c3nn(Cc4ccccc4)c(=O)c4ccccc34)CC2)cc1 5.5%, COc1ccc(NC(=O)Cn2nnc(-c3ccccc3NC(=O)c3ccco3)n2)cc1 0.17%, COc1ccccc1NC(=O)c1sc2ncn(Cc3cccc4ccccc34)c(=O)c2c1C 2.87%, COc1ccccc1N(CC(=O)Nc1ccc(F)c(F)c1)S(C)(=O)=O 0.09%, Nc1ccn([C@@H]2O[C@H](CO)[C@@H](O)[C@@H]2O)c(=O)n1 -0.64%, O=c1ccn([C@@H]2O[C@H](CO)[C@@H](O)[C@H]2O)c(=O)[nH]1 -0.56%, O=c1[nH]c(=O)n(C2OC(CO)C(O)C2O)cc1Br (configuration not stated) -0.14%, Nc1ccn([C@@H]2O[C@H](CO)[C@@H](O)C2O)c(=O)n1 (some centres not stated) -2.12%, CCOc1ccccc1Nc1cc(C)nc2nnnn12 -1.74%, Cc1ccc(S(=O)(=O)[N-]c2nc3ccccc3nc2-n2cc[n+](CCC(C)C)c2)cc1 0.13%, COc1cc(NC(=S)N2CCN(Cc3ccccc3)CC2)cc(OC)c1 4.9%, Cc1cccc(-n2c(C)cc(/C=C3\NC(=O)NC3=O)c2C)c1 5.86%, Cc1cc(/C=C2/NC(=O)NC2=O)c(C)n1-c1ccncc1 19.7%, Cc1cc(/C=C2\C(=O)NN(c3ccccc3)C2=O)c(C)n1-c1ccccc1O -1.31%, Cc1cc(/C=C2/NC(=O)NC2=O)c(C)n1C 3.8%, Cc1cc(/C=C2/NC(=O)NC2=O)c(C)n1-c1ccccn1 2.98%, Cc1cc(/C=C2/C(=O)NN(c3ccccc3)C2=O)c(C)n1-c1cccc(O)c1 1.07%
